The source of these data is PubChem BioAssay (NCATS).

Results filed as inconclusive are left out. Calls of active or inactive are those of the source. Unless noted, calls follow the shape of the dose curve; as a rule, active = well fitted curve in the direction sought with a large enough effect; inconclusive = small, poorly fitted or top-dose-only effect, or another doubt; inactive = no such curve, though single readings can be large; an effect the other way counts as inactive or inconclusive.

The target of assay [1] is Lysosomal acid glucosylceramidase (Homo sapiens) (UniProt P04062). Nature of the assay: Glucocerebrosidase-p2 (AID 348; in the data active = potency below about 10 µM; also: potency is read from the fitted curve at half-maximal effect). The conditions noted are these: purified GBA, blue fluorogenic substrate, 40 min. The method in brief:
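Normal human glucocerebrosidase (0.2 nM) with blue fluorogenic substrate (80 uM final) in citrate/phosphate pH 5.9 with 10mM sodium taurocholate, 0.01% tween-20; 40 min RT, NaOH/glycine stop; fluorescence Ex 365/Em 440; AC50 from a titration from 0.6 nM upwards.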

Assay [2] in a line: AP1 Signaling Pathway (AID 357; active = well fitted curve in either direction with a large enough effect, not every such curve was filed as active;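 also: ME-180 reporter cells stimulated with EGF at its EC50 level; % is scaled to controls: 0 for no effect and ±100 for the full control effect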). The conditions noted are these: ME-180 AP-1-bla reporter, EGF-induced, beta-lactamase ratio, 5 h; at 7.69 µM (top of the series) unless noted. The procedure, abridged: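 AP-1-bla ME-180 cells, Opti-MEM + 0.5% dialyzed FBS, plated overnight 37 °C. Cpd titration + EC50 EGF, 5 h 37 °C. CCF4 2.5 h RT; ex 405, em 460/530 ratio → %activity, AC50.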

Assay [3] addresses Cytochrome P450 1A2 (Homo sapiens) (UniProt P05177). Put plainly: p450-cyp1a2 (AID 410; calls by dose curve; also: potency is read from the fitted curve at half-maximal effect;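 as to activity change, negative = inhibition: -100% = full effect of reference inhibitor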). The conditions noted are these: recombinant CYP1A2, luciferin-ME demethylation, luminescence; series mostly up to 57 µM. The method in brief: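 Read-out is luminescence from luciferin produced by CYP1A2 demethylation of Luciferin-ME (100uM, at Km). Detection reagent stopped the 60 min NADPH-dependent reaction; signals were normalized to 57 uM furafylline.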

Assay [4] is described as follows: NFAT Signaling Pathway (AID 444; active = well fitted curve in either direction with a large enough effect, not every such curve was filed as active;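 also: carbachol stimulus at about its EC50 of 1 µM final; % is scaled to controls: 0 for no effect and ±100 for the full control effect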). The conditions noted are these: Jurkat NFAT-bla M1, carbachol, beta-lactamase ratio, 5 h; at 7.69 µM (top of the series) unless noted. The procedure, abridged: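 Jurkat cells carrying an NFAT-driven β-lactamase reporter and co-transfected muscarinic M1 receptor were treated with compound plus carbachol (1 uM final, an EC50 level) for 5 h at 37 °C. CCF4 loading followed for 1 h at RT; 460/530 nm ratio gave %activity.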

The nature of assay [5]: Stat Signaling Pathway (AID 446; active = well fitted curve in either direction with a large enough effect, not every such curve was filed as active;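 also: ME-180 cervical cancer cells given 40 pM IL-6 alongside compound; SIE-controlled beta-lactamase reporter measured as 460/530 nm FRET emission ratio; % is scaled to controls: 0 for no effect and ±100 for the full control effect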). The conditions noted are these: ME-180 (cervical carcinoma) SIE beta-lactamase reporter, IL-6 stimulated, 5 h; at 7.69 µM (top of the series) unless noted. The method in brief: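 Overnight-plated ME-180 cells bearing a STAT Inducible Element beta-lactamase reporter; 5 h co-exposure to compound and 40 pM IL-6; values normalized to 300 pM IL-6 and 125 nM JAK inhibitor controls.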

Assay [6] has as its target Glucocorticoid receptor (Homo sapiens) (UniProt P04150). Nature of the assay: GR-GFP Redistribution (AID 450;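 active = compounds whose dose series gives a full or clear partial fitted curve of increased nuclear translocation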; also: potency is read from the fitted curve at half-maximal effect). The conditions noted are these: U2OS GR-GFP nuclear translocation, laser cytometry, 2 h.
Assay [7] shares this target. Put plainly: GR-EFC Redistribution (AID 451; calls by dose curve; also: potency is read from the fitted curve at half-maximal effect). The conditions noted are these: CHO-K1 GR-EFC translocation, beta-gal luminescence, 2 h. The procedure, abridged:
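CHO-K1 cells stably expressing nuclear-localized β-gal enzyme acceptor and GR fused C-terminally to the enzyme donor fragment; ligand-driven nuclear translocation restores β-gal by complementation. Compounds titrated up to 46 uM final, 2 h at 37 °C; luminescence read.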

Assay [8] deals with Mitogen-activated protein kinase 10 (Mus musculus) (UniProt Q61831). Put plainly: JNK3 AlphaScreen Assay (AID 530; active = well fitted curve in either direction with a large enough effect, not every such curve was filed as active;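 also: kinase came from lysate of stimulated human HepG2 cells; % is scaled to controls: 0 for no effect and ±100 for the full control effect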). The conditions noted are these: JNK3 lysate, c-Jun phosphorylation; series mostly up to 57.1 µM. The procedure, abridged: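 Biotinylated GST-cJun(1-79) served as substrate for JNK3 in HepG2 lysates stimulated with IL-1beta and TNF-alpha. ATP was 10 uM final, pH 7.6. Ser73 phosphorylation was quantified by AlphaScreen (680 nm excitation).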
(In Alpha technology, singlet oxygen from a donor bead excites a nearby acceptor bead.)

The target in assay [9] is 3',5'-cyclic-AMP phosphodiesterase 4B (Homo sapiens) (UniProt Q07343). Put plainly: qHTS Assay for Inhibitors of PDE-IV (AID 607; active = well fitted activation curve with a large enough effect in the main read-out, with a control signal flat, not every such curve was filed as active; also: % of control where 0% means no effect). The conditions noted are these: HEK293 ACTOne CNG channel cells, membrane potential fluorescence; series mostly up to 22.9 µM. The procedure, abridged: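 Live HEK293 cells with a modified cyclic nucleotide-gated (CNG) channel report intracellular cAMP via membrane-potential dye fluorescence (ex 535/em 590 nm). Endogenous PDE-IV was targeted. Compounds were tested at up to 22.9 uM final; RO 20-1724 100 uM served as control.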
In general terms: In qHTS, concentration-response curves come from the screen itself.

The target of assay [10] is Cytochrome P450 3A4 (Homo sapiens) (UniProt P08684). Put plainly: qHTS Assay for Inhibitors and Substrates of Cytochrome P450 3A4 (AID 884). Also: potency is read from the fitted curve at half-maximal effect; nearly all actives have a fitted effect of over 50% in size. The conditions noted are these: recombinant CYP3A4, Luciferin-PPXE luminescence; series mostly up to 57.1 µM. The procedure, abridged:
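Luminescent readout of luciferin produced by CYP3A4 (20 nM) dealkylation of Luciferin-PPXE, 25 uM (its KM). NADPH-driven reaction ran 60 min at RT after 10 min compound preincubation; data scaled to 57 uM ketoconazole as 100% inhibition.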

The target is the same in assay [11]. Nature of the assay: qHTS Assay for Activators of Cytochrome P450 3A4 (AID 885). Also: nearly all actives have a fitted effect of over 65% in size. The conditions noted are these: recombinant CYP3A4, Luciferin-PPXE luminescence, 60 min; series mostly up to 57.1 µM. The method in brief:
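Using 20nM recombinant human CYP3A4 in potassium phosphate (200mM), substrate Luciferin-PPXE at 25uM, luminescent luciferin detection followed a 60-min RT NADPH reaction; data scaled to 57 uM ketoconazole.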

In assay [12] the target is Cytochrome P450 2C19 (Homo sapiens) (UniProt P33261). Nature of the assay: qHTS Assay for Inhibitors and Substrates of Cytochrome P450 2C19 (AID 899). Also: potency is read from the fitted curve at half-maximal effect; nearly all actives have a fitted effect of over 60% in size. The conditions noted are these: recombinant CYP2C19, luciferin-H EGE luminescence; series mostly up to 57.1 µM. The procedure, abridged:
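In 50mM KPO4, the reaction held 5nM enzyme and KM-level (10uM) Luciferin-H EGE; it ran 60 min at 37C after NADPH regeneration and a 10 min compound preincubation. Luminescence values were scaled to 57uM ketoconazole as complete inhibition.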

Assay [13] can be described thus: qHTS Assay for Lipid Storage Modulators (AID 1519; calls by dose curve). The conditions noted are these: Drosophila S3 cells, BODIPY lipid droplet/cell ratio, laser cytometry, cells loaded with oleic acid; for activity change, negative = inhibition: at 57.5 µM (top of the series). The method in brief: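 Cells seeded at 5,000 per well were treated with compounds over a concentration series and loaded with oleic acid (400 uM, as added). Lipid droplet fluorescence (488 nm excitation, 500-530 nm channel) was read by laser-scanning cytometry and normalized to 20 uM Triacsin C.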

Assay [14] has as its target Dual specificity protein kinase CLK4 (Homo sapiens) (UniProt Q9HAZ1). Nature of the assay: qHTS Assay for Inhibitors of CDC-like Kinase 4 (Kinase-Glo Assay) (AID 1770). Also: nearly all actives have a fitted effect of over 65% in size. Also: potency is read from the fitted curve at half-maximal effect. The conditions noted are these: recombinant Clk4, Kinase-Glo ATP depletion luminescence; series mostly up to 66.7 µM. The method in brief:
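Inhibition was judged from remaining ATP, measured by Ultra-Glo luciferase bioluminescence after Clk4 (25 nM) had acted on RS peptide at 1 uM ATP for 4.5 hours, room temperature.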

For assay [15] the target is unchanged. Nature of the assay: qHTS Assay for Inhibitors of CDC-like Kinase 4 (ADP-FP Assay) (AID 1795).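 Also: recombinant human CLK4 phosphorylating RS repeat peptide at 1 µM ATP; % is scaled to controls: 0 for no effect and ±100 for the full control effect; nearly all actives have a fitted effect of over 60% in size.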 The conditions noted are these: Transcreener ADP fluorescence polarization; series mostly up to 50 µM. The method in brief:
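Inhibition of ADP formation by 6.25 nM Clk4 is measured using 1 uM ATP and 100 uM RS repeat peptide over one hour. Produced ADP displaces a fluorescent tracer from antibody, lowering polarization.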

The target of assay [16] is Ubiquitin carboxyl-terminal hydrolase 1 (Homo sapiens) (UniProt O94782). Put plainly: Inhibitors of USP1/UAF1: Pilot qHTS (AID 504865).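 Also: rhodamine fluorescence freed from ubiquitin-rhodamine substrate followed over time; top concentration of the series differs between compounds; % is scaled to controls: 0 for no effect and ±100 for the full control effect; nearly all actives have a fitted effect of over 35% in size.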 The conditions noted are these: purified USP1/UAF1, Ub-rhodamine cleavage fluorescence; series mostly up to 54.9 µM. The method in brief: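 Kinetic fluorescence assay: 1nM USP1/UAF1, 15 min compound preincubation, then 150nM Ub-Rho; 480/540 nm.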

The nature of assay [17]: Primary qHTS for small molecule stabilizers of the endoplasmic reticulum resident proteome: Secreted ER Calcium Modulated Protein (SERCaMP) assay (AID 1508630). Also: % is scaled to controls: 0 for no effect and ±100 for the full control effect. The conditions noted are these: SH-SY5Y GLuc-SERCaMP (Gaussia luciferase released on ER calcium loss) secretion, thapsigargin, luminescence; series mostly up to 38.4 µM. The method in brief:
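The SH-SY5Y reporter protocol was run at 3 concentrations up to 38.3 uM (primary) or 11 concentrations (follow-up): 16 h compound, 100 nM thapsigargin for 4 h, then extracellular luciferase luminescence.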

Assay [18] deals with Dual specificity protein kinase CLK4 (Homo sapiens) (UniProt Q9HAZ1). Put plainly: qHTS Assay for Inhibitors of CDC-like Kinase 4 (ADP-Glo Assay) (AID 1771). Also: nearly all actives have a fitted effect of over 70% in size. Also: potency is read from the fitted curve at half-maximal effect. The conditions noted are these: recombinant CLK4, ADP-Glo luminescence; series mostly up to 80 µM. The method in brief: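 In this ADP-Glo format, 1 uM ATP and 100 uM RS peptide served as substrates for 25 nM Clk4 in Mg2+/EGTA/DTT/Triton buffer; reactions ran 1 hr at room temperature before luminescent ADP quantification.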

Where [19] appears, read: measured here: cell count channel max response.
The mark [20] stands for this setting: measured here: lipid channel max response.

Chain of Glucocorticoid receptor (Homo sapiens) (P04150 whole entry, looked up): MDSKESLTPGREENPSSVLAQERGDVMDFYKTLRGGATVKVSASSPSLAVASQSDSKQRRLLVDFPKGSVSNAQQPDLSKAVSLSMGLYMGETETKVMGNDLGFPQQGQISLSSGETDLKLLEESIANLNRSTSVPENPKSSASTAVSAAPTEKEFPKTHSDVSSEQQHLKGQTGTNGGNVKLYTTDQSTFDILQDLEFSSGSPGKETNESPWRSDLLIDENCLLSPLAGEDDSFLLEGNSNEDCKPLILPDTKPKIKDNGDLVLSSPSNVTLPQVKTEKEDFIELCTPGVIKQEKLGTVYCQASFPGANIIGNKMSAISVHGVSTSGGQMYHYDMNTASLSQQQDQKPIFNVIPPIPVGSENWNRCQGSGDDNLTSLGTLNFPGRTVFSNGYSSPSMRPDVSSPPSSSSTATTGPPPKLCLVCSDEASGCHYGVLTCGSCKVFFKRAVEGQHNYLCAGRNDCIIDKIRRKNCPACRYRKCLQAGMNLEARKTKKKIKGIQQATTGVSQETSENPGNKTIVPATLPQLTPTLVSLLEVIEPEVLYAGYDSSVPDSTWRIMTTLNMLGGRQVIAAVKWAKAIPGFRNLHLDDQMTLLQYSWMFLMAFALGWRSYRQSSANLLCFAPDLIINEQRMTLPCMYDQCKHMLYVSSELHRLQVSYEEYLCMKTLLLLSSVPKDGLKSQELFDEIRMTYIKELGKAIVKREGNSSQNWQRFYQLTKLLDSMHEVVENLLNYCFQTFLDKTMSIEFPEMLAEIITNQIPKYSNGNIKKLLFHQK
Chain of 3',5'-cyclic-AMP phosphodiesterase 4B (Homo sapiens) (Q07343 whole entry, looked up): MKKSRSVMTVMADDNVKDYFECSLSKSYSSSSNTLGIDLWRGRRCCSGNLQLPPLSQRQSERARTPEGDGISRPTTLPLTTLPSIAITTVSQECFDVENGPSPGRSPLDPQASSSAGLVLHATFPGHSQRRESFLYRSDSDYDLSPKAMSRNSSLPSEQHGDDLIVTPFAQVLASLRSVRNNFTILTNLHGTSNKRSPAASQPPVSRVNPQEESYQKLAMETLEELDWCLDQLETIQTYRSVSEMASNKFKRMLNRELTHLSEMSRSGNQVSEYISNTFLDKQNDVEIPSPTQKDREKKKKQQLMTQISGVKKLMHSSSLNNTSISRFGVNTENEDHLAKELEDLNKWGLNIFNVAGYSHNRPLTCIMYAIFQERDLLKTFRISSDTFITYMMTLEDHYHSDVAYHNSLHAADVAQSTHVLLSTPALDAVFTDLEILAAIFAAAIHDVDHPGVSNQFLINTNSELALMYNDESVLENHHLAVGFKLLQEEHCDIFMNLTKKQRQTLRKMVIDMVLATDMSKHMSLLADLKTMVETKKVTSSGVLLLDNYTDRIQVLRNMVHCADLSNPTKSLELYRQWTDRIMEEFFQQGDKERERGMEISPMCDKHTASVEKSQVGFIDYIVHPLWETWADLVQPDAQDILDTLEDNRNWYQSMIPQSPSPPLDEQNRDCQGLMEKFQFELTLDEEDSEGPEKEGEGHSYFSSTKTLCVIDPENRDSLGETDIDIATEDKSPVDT
Chain of Cytochrome P450 3A4 (Homo sapiens) (P08684 whole entry, looked up): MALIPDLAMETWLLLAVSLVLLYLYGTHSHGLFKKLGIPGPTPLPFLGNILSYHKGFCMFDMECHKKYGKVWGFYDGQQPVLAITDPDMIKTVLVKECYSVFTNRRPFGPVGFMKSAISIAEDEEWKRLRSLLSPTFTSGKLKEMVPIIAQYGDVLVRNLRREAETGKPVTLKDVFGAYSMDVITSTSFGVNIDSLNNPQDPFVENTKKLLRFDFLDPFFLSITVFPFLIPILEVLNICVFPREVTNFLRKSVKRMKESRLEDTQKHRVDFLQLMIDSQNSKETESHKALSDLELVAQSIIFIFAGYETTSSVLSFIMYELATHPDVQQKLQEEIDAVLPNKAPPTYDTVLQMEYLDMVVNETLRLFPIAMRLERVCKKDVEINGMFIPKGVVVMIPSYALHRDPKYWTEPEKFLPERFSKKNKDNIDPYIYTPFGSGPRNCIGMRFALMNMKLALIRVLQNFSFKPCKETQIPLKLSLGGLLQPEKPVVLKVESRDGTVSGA
Chain of Dual specificity protein kinase CLK4 (Homo sapiens) (Q9HAZ1 whole entry, looked up): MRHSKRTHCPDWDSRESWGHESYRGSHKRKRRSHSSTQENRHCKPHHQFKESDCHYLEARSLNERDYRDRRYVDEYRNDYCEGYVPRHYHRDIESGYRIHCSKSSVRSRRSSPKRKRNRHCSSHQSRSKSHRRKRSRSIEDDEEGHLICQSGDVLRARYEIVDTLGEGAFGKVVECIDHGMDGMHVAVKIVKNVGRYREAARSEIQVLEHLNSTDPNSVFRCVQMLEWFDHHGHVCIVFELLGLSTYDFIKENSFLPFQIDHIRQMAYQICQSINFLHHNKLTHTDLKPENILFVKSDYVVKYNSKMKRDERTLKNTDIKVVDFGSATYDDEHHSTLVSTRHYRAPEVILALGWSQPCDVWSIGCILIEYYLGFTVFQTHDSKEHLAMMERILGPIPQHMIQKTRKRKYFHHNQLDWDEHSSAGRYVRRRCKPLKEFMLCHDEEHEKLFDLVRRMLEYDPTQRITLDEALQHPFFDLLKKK
Chain of Cytochrome P450 1A2 (Homo sapiens) (P05177 whole entry, looked up): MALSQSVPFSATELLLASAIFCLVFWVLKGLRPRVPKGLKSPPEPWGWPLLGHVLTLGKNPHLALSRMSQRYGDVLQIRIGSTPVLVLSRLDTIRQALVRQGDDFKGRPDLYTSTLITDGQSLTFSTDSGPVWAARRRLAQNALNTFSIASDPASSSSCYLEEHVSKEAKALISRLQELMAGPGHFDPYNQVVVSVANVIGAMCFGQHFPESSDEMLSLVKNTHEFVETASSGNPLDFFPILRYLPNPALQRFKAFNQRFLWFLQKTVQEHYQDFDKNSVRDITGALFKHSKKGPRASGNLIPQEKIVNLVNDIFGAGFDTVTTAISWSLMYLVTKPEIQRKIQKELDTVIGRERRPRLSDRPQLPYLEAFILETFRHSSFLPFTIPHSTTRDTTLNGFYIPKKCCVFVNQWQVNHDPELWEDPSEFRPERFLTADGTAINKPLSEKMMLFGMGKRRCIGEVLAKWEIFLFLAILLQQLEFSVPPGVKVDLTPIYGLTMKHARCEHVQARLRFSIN
Chain of Ubiquitin carboxyl-terminal hydrolase 1 (Homo sapiens) (O94782 whole entry, looked up): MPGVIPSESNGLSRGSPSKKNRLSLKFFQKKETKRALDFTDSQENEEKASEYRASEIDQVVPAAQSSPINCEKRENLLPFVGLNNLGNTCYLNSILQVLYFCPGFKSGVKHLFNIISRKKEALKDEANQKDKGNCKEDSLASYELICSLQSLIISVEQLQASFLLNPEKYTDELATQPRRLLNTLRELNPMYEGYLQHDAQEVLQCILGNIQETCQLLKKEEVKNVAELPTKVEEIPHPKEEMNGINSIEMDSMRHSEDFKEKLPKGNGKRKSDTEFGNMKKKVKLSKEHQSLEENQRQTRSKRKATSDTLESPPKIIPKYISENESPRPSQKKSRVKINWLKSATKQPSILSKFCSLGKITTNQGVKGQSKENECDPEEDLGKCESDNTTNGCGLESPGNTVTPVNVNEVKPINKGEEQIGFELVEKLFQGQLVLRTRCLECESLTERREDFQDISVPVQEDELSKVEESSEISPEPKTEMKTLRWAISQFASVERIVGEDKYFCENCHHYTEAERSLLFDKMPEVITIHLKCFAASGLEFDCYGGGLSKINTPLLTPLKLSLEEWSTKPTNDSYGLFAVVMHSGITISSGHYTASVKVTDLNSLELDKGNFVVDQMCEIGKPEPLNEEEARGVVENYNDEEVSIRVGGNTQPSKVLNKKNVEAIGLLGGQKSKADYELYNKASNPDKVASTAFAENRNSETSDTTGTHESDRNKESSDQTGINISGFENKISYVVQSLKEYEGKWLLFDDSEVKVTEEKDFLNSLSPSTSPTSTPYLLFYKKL
Chain of Lysosomal acid glucosylceramidase (Homo sapiens) (P04062 whole entry, looked up): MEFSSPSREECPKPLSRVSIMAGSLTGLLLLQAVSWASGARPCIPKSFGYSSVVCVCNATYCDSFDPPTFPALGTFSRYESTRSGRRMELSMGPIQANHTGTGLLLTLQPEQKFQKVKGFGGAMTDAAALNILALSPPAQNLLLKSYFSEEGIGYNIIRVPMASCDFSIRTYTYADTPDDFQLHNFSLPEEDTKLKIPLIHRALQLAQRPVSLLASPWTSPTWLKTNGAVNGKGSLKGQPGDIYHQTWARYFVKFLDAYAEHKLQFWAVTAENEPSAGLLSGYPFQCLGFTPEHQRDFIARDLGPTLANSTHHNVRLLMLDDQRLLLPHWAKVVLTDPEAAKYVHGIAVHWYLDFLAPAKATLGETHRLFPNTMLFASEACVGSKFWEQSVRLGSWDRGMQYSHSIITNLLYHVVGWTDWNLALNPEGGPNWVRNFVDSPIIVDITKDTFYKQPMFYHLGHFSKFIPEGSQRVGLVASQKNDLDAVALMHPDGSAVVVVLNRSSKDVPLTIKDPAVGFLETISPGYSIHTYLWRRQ
Chain of Cytochrome P450 2C19 (Homo sapiens) (P33261 whole entry, looked up): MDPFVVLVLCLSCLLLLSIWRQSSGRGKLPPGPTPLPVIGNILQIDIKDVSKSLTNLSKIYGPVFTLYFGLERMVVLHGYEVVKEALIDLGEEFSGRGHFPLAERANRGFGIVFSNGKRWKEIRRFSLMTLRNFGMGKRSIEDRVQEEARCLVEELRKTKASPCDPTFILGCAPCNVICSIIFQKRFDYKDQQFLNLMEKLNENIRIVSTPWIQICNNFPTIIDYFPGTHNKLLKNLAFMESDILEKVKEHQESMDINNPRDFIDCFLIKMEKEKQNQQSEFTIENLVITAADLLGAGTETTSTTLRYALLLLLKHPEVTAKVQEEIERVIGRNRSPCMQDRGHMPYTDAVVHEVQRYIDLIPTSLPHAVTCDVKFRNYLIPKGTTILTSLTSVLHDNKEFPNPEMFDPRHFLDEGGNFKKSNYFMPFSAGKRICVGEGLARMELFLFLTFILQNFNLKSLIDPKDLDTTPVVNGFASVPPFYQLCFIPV

Consider `Cc1noc(C)c1-c1cncnc1N(C)Cc1ccco1`, for which the Potency is > 11.4 µM (inactive) in assay [1]; > 46 µM (inactive) in assay [6]; > 46 µM (inactive) in assay [7]; 3.16 µM (active) in assay [10]; 2.51 µM (active) in [12]. Besides, the activity change, negative = inhibition in [2] was 1.41% (inactive); in assay [4], -7.22% (inactive); in [13], 4.24% (inactive). The Potency result in [3], in assay [9], in assay [11], in [14], in assay [15] and in assay [16] was “inactive” in each case. Also, the Potency result in assay [17] was “inactive”. Moreover, the activity, negative = inhibition in assay [5] was -0.77% (inactive). Further, the molecule was classed as inactive in assay [8]. The max response in assay [13] (setting [19]) was determined as 11.5%; in assay [13] (setting [20]) it was 13.2%.
For the molecule `Cc1ccccc1-c1nccc(NCCN2CCOCC2)n1`, the Potency in assay [1] is > 11.4 µM (inactive); in assay [3], 5.01 µM (active); in [6], > 46 µM (inactive); in assay [7], > 46 µM (inactive). In addition, the activity change, negative = inhibition in [2] is 20.7% (inactive); in [4], -13.9% (inactive); in assay [13] it was 3.61% (inactive). For the same molecule, the activity, negative = inhibition in assay [5] was -1.96% (inactive). The molecule was called inactive in assay [8]. Further, the Potency entry in [9], in assay [11], in assay [14], in assay [15], in assay [16] and in assay [17] was “inactive” each time. Besides, the figures for the max response in assay [13] (setting [19]) and in assay [13] (setting [20]) were 17.5% and 21.4%, respectively.
On to `CC(=O)NCCNc1cc(-c2ccccc2C)ncn1`, for which the Potency in assay [1] was > 11.4 µM (inactive); in assay [3], 15.8 µM (active); in [6], > 46 µM (inactive); in assay [7] it was > 46 µM (inactive). Further, the figures for the activity change, negative = inhibition in assay [2] and in assay [13] were 12% (inactive) and 3.34% (inactive), respectively. Further, the activity, negative = inhibition in [5] is 16.5% (inactive). The outcome in assay [8] was inactive. Further, the Potency entry in assay [9], in [14], in assay [15], in [16] and in assay [17] was “inactive” in each case. The max response in [13] (setting [19]) is 16.2%; in assay [13] (setting [20]), 17.3%.
As for `COc1ccc(-c2nc3cnc(Oc4ccccc4)nc3n(CCC#N)c2=O)cc1`, the values for the Potency in [1], in [6] and in assay [7] were > 11.4 µM (inactive), > 9.22 µM (inactive) and > 46 µM (inactive), respectively. For the same molecule, the activity change, negative = inhibition in [4] was -15.1% (inactive); in assay [13], 1.13% (inactive). Besides, the activity, negative = inhibition in [5] is -20% (inactive). For the same molecule, in [8], the result was inactive. Moreover, the Potency entry in assay [9], in assay [14], in assay [18], in assay [16] and in assay [17] was “inactive” throughout. Moreover, the figures for the max response in assay [13] (setting [19]) and in assay [13] (setting [20]) were -12.9% and -14%, respectively.
As to `Cc1nc2cnc(N3CCOCC3)nc2n(Cc2ccc(F)cc2)c1=O`, the Potency in assay [1] was > 11.4 µM (inactive); in assay [6] it was > 9.22 µM (inactive); in [7], > 46 µM (inactive). Further, the figures for the activity change, negative = inhibition in [2], in [4] and in assay [13] were -3.91% (inactive), -17.2% (inactive) and 2.61% (inactive), respectively. For the same molecule, in [5], the activity, negative = inhibition was 4.04% (inactive). For the same molecule, the molecule was called inactive in [8]. Also, the values for the max response in assay [13] (setting [19]) and in [13] (setting [20]) were 13.7% and 15.9%, respectively. Further, the Potency entry in assay [14], in assay [15], in assay [16] and in [17] was “inactive” throughout.
On to `CN(C)c1ccc(-c2ccc3ncnc(-n4ccnc4)c3c2)cc1`, for which the Potency is > 11.4 µM (inactive) in [1]; 0.316 µM (active) in assay [3]; > 46 µM (inactive) in [6]; > 46 µM (inactive) in assay [7]; 3.16 µM (active) in assay [14]; 4.47 µM (active) in assay [18]. Further, the activity, negative = inhibition in assay [5] was -10% (inactive). Further, the molecule was classed as inactive in assay [8]. The Potency result in assay [9], in assay [11], in assay [16] and in [17] was “inactive” each time. Moreover, the activity change, negative = inhibition in assay [13] was 7.19% (inactive). Also, the results for the max response in [13] (setting [19]) and in assay [13] (setting [20]) were 4.81% and 9.84%, respectively.
